Assay [1] in a line: qHTS assay for small molecules that induce genotoxicity in human embryonic kidney cells expressing luciferase-tagged ATAD5 (AID 651632). Also: nearly all actives have a fitted effect of over 15% in size. Also: potency is read from the fitted curve at half-maximal effect. The gist of the method:
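Reporter cells (HEK293T) express luciferase-tagged ATAD5, a protein that accumulates after DNA damage. Treat 16 hr at 37C/5% CO2, add Amplite, wait 30 min at RT, and read luminescence.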
In general terms: In qHTS, concentration-response curves come from the screen itself.

The nature of assay [2]: qHTS assay for small molecule agonists of the p53 signaling pathway - cell viability (AID 651633; calls by dose curve; also: nearly all actives have a fitted effect of over 30% in size; also: potency is read from the fitted curve at half-maximal effect;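 as to activity change, negative = cytotoxicity: p53RE-bla HCT reporter cells with a stable beta-lactamase p53 reporter; series mostly up to about 83 µM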). A digest of the protocol:
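p53RE-bla cells were treated with compound for 16 hours at 37 C. Cytotoxicity was then measured as CellTiter-Glo luminescence after 30 min at room temperature.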

A short description of assay [3]: qHTS assay for small molecules that induce genotoxicity in human embryonic kidney cells expressing luciferase-tagged ATAD5 - cell viability (AID 651634; calls by dose curve; also: nearly all actives have a fitted effect of over 25% in size; also: potency is read from the fitted curve at half-maximal effect). The gist of the method:
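Seeding of 2,000 HEK293T ATAD5-luciferase cells per well preceded pin-tool compound transfer. Plates sat 15.5 hr at 37C under 5% CO2, then fluorescence was read after 30 min with CellTiter-Fluor.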

A short description of assay [4]: qHTS assay to test for compound auto fluorescence at 590 nm (red) in HepG2 cells (AID 720674). A digest of the protocol: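 Seeding: 2,000 HepG2 cells/well, MEM/10% FBS, overnight 37 C. Dosing: compound vs DMSO. Incubation: 1 hr, 37 C, 5% CO2. Read: fluorescence 540 ex/590 em, Rose Bengal sodium as red reference.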
A short description of assay [5]: qHTS assay to test for compound auto fluorescence at 535 nm (green) in HepG2 cells (AID 720675).
A short description of assay [6]: qHTS assay to test for compound auto fluorescence at 460 nm (blue) in HEK293 cells (AID 720678). The gist of the method:
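Measured: blue fluorescence (Ex 405/Em 460 nm) of compound-treated HEK293 cells, incubated overnight at 37C with 5% CO2 and scaled to triamterene equivalents.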

The nature of assay [7]: qHTS assay to test for compound auto fluorescence at 590 nm (red) in HEK293 cells (AID 720679). The gist of the method:
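Using HEK293 cells at 2,000 per well, the screen added 23 nL of each compound after cell attachment and incubated overnight (37C, 5% CO2). The plate reader then captured red-label fluorescence, Ex/Em 540/590nm.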

A short description of assay [8]: qHTS assay to test for compound auto fluorescence at 535 nm (green) in HEK293 cells (AID 720680).
Assay [9] in a line: qHTS assay to test for compound auto fluorescence at 460 nm (blue) in HEK293 cell free culture (AID 720681). The gist of the method: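 Compounds were added to cell-free DMEM with 10% FBS and fluorescence read directly. The blue channel used 405 nm excitation and 460 nm emission, with triamterene as the reference fluorophore.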
Assay [10] can be described thus: qHTS assay to test for compound auto fluorescence at 535 nm (green) in HEK293 cell free culture (AID 720682). A digest of the protocol: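 Cell-free medium (DMEM, 10% FBS) receives compound or DMSO by pintool. Plate read directly at Ex 485/Em 535 nm. Signal converted to fluorescein equivalency.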
Assay [11] is described as follows: qHTS assay to test for compound auto fluorescence at 590 nm (red) in HEK293 cell free culture (AID 720683). The gist of the method: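 Cell-free wells of DMEM with 10% FBS received compound, and intrinsic fluorescence was read at excitation/emission 540/590 nm. Values expressed as equivalence to Rose Bengal sodium.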
A short description of assay [12]: qHTS assay to test for compound auto fluorescence at 590 nm (red) in HepG2 cell free culture (AID 720684). The gist of the method: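 Compound was pinned into wells holding MEM with 10% FBS and no cells, and red fluorescence was read at Ex/Em 540/590 nm. Signal is expressed as auto fluorescence equivalency relative to Rose Bengal sodium.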
The nature of assay [13]: qHTS assay to test for compound auto fluorescence at 460 nm (blue) in HepG2 cell free culture (AID 720685). A digest of the protocol: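 Compound (23 nL) or DMSO pinned into cell-free MEM with 10% FBS; blue fluorescence read at 405/460 nm excitation/emission, expressed as auto-fluorescence equivalency to triamterene.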
Assay [14] is described as follows: qHTS assay to test for compound auto fluorescence at 535 nm (green) in HepG2 cell free culture (AID 720686).
Assay [15] can be described thus: qHTS assay to test for compound auto fluorescence at 460 nm (blue) in HepG2 cells (AID 720687). A digest of the protocol: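 HepG2 cells in MEM with 10% FBS, attached overnight at 37 C, were exposed to compound or DMSO for 1 hr at 37 C, 5% CO2. Blue fluorescence was read at 405/460 nm, with triamterene as reference fluorophore.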
Assay [16] concerns the target Glucocorticoid receptor (Homo sapiens) (UniProt P04150). Put plainly: qHTS assay to identify small molecule agonists of the glucocorticoid receptor (GR) signaling pathway (AID 720691; active = well fitted activation curve with a large enough effect in the signal ratio in the repeat runs, not every such curve was filed as active; the % refers to the signal ratio). A digest of the protocol: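 Reporter read-out: fluorescence intensity following 2 h room-temperature LiveBLAzer B/G FRET substrate loading. Prior step: GR-bla HeLa cells held 4 h, then treated 18 h at 37 C.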

Assay [17] has the same target. Put plainly: qHTS assay to identify small molecule antagonists of the glucocorticoid receptor (GR) signaling pathway (AID 720692; active = well fitted inhibition curve with a large enough effect in the signal ratio in the repeat runs, not every such curve was filed as active; the % refers to the signal ratio; also: potency is read from the fitted curve at half-maximal effect). The gist of the method: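 Dexamethasone (5 nM final) stimulated a stably integrated GRE-beta-lactamase reporter in HeLa cells during 18 h co-incubation with compounds; signal was quantified as fluorescence intensity of B/G FRET substrate after 2 h.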

Assay [18] is described as follows: qHTS assay for small molecule disruptors of the mitochondrial membrane potential - cell viability (AID 720634; calls by dose curve; also: nearly all actives have a fitted effect of over 20% in size; also: potency is read from the fitted curve at half-maximal effect;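 as to activity change, negative = cytotoxicity: human HepG2 liver cancer cells; series mostly up to about 83 µM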). The gist of the method: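 Measuring cytotoxicity alongside mitochondrial potential, the screen quantified ATP by luminescence in HepG2 cells after 1 hr compound incubation and a 30 min room-temperature CellTiter-Glo step.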
A short description of assay [19]: qHTS assay for small molecule disruptors of the mitochondrial membrane potential (AID 720635). The gist of the method: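 HepG2 cells exposed to compound 1 hr at 37C, then Mito-MPS dye 30 min. Ratio read of aggregate (540/590 nm) versus monomer (490/535 nm) fluorescence.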

Values joined by “and” are separate entries in the source; they are usually repeats but may differ in a detail not shown here. Equal entries are not always repeated. Unmarked numbers belong to inactive results. Inconclusive results are not listed. Active and inactive are the calls of the source. Unless noted, calls follow the shape of the dose curve; as a rule, active = well fitted curve in the direction sought with a large enough effect in the repeat runs; inconclusive = weak or mixed curves; inactive = no such curve, though single readings can be large; an effect the other way counts as inactive or inconclusive.
% is scaled to controls: 0 for no effect and ±100 for the full control effect.

Chain of Glucocorticoid receptor (Homo sapiens) (P04150 whole entry, looked up): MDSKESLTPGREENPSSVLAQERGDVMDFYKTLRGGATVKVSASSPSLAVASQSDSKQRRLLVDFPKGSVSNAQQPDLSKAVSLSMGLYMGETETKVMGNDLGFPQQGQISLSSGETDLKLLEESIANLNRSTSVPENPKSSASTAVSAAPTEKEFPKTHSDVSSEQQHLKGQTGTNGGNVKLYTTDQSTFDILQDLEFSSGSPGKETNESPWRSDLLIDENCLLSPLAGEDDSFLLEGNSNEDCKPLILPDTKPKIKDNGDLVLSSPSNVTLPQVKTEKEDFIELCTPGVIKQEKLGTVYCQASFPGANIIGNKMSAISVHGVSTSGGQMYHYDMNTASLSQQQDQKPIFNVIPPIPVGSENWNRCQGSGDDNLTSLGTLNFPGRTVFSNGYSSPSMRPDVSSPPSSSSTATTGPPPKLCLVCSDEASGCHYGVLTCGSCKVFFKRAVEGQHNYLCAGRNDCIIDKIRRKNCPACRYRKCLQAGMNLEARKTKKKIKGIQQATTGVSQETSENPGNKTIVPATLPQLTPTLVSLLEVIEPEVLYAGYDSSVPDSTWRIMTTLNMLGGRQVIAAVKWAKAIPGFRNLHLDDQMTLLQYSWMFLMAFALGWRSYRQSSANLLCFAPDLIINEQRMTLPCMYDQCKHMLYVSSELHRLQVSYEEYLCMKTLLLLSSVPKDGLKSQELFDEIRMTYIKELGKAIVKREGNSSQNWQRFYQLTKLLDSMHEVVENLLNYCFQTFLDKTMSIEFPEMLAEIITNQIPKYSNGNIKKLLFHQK

`O=[N+]([O-])c1cc(Cl)c(Cl)cc1Cl`: the Potency result in [1], in assay [2], in assay [3], in assay [16] and in assay [17] was “inactive” each time. Also, the result in assay [4], in assay [5], in assay [6], in assay [7], in assay [8] and in [9] was inactive. The result in assay [10], in [11], in [12], in assay [13], in assay [14] and in [15] was inactive.
As for `CN(C)c1ccc(N=O)cc1`, the Potency in [1] is 21.8 µM (active) and 68.6 µM (active); in assay [2], 21.8 µM (active); in assay [3] it was 61.3 µM (active) and 54.5 µM (active); in [18], 17.3 µM (active) and 48.6 µM (active); in [17], 38.9 µM (active). The call in assay [5], in assay [6], in assay [7], in assay [8], in assay [9] and in assay [10] was inactive. For the same molecule, the call in [11], in assay [12], in assay [13], in assay [14] and in assay [15] was inactive. Further, the Potency entry in assay [16] is “inactive”.
On to `CCCCCCCCCCCCN=C(N)N`, for which the activation in assay [1] was -6.24% [at 3.63 µM]. Besides, in assay [2], the activity change, negative = cytotoxicity was -15.7% [at 3.63 µM]. In addition, the activity, negative = cytotoxicity in assay [3] was -6.8% [at 3.63 µM]. Besides, in assay [4], the fluorescence, relative to Rose Bengal is 0.188% [at 3.72 µM]. In addition, the results for the fluorescence, % of fluorescein control in assay [5] and in [14] were -0.0052% [at 3.72 µM] and -0.0679% [at 3.72 µM], respectively. The fluorescence, % of fluorescent control in assay [7] is 0.144% [at 3.72 µM]; in assay [9], -0.0835% [at 3.72 µM]; in [11], 0.145% [at 3.72 µM]; in assay [13] it was -0.0023% [at 3.72 µM]; in assay [15], 0.0214% [at 3.72 µM]. For the same molecule, in assay [8], the fluorescence, % of fluorescein was 0.14% [at 3.72 µM]. Further, the activity change in assay [10] was 0.0011% [at 3.72 µM]. Also, in assay [12], the fluorescence, % of Rose Bengal was 0.0947% [at 3.72 µM].
`CCC1CCC(=O)O1` (stereo not drawn): the Potency entry in assay [1], in assay [3], in assay [18], in assay [19] and in assay [17] was “inactive” in each case. Further, the molecule was called inactive in [4], in [5], in assay [6], in assay [7], in assay [8] and in [9]. The molecule was called inactive in [10], in assay [11], in [12], in [13], in [14] and in [15].
Turning to `CCOP(=S)(OCC)Oc1ccc(S(C)=O)cc1` (stereo not drawn), the Potency result in assay [1], in assay [2], in assay [3] and in assay [18] was “inactive” each time. For the same molecule, the call in [5], in assay [7], in assay [8], in assay [9], in [10] and in [11] was inactive. Further, the call in assay [13], in [14] and in assay [15] was inactive.
For the molecule `CNC(=O)Oc1cccc(N=CN(C)C)c1`, the Potency entry in assay [1], in assay [2], in [3] and in [19] was “inactive” each time. For the same molecule, the result in assay [4], in [5], in assay [6], in [7], in assay [8] and in [9] was inactive. For the same molecule, the molecule was called inactive in [10], in [11], in assay [12], in assay [13], in assay [14] and in [15].
In the case of `CC(C)OC(=O)Cc1ccccc1`, the Potency result in assay [1], in [2], in assay [3], in [19], in assay [16] and in assay [17] was “inactive” each time. The outcome in assay [5], in [7], in [8], in assay [9], in assay [10] and in assay [12] was inactive. The result in [13], in assay [14] and in assay [15] was inactive.
Consider `CCC1(CC)C(=O)NC(=O)NC1=O`, for which the Potency result in assay [1], in assay [2], in assay [3], in [18] and in assay [17] was “inactive” in each case. The molecule was classed as inactive in [5], in [6], in assay [7], in assay [8], in assay [9] and in [10]. Also, the call in [13], in assay [14] and in assay [15] was inactive.
